Several values for one entry are separate records, joined by “and”; a condition that tells them apart may be missing. Identical values can stand only once. The panel holds about 83,000 compounds, 20% with a hit somewhere; the sample as a whole holds those more often.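 Results are percent growth after 48 hours of single-concentration exposure. 100 means growth as in untreated cells, lower positive values show inhibition; negative values down to -100 show cell death.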 Activity calls are given as the source filed them. How the source made its calls: active means growth percent below 10; inactive means the rest.
The molecules below were run on NCI-H522 lung (assay: NCI-60 one-dose screen, 48 h (100 = growth as untreated, 0 = no growth, -100 = all killed)). Details: 10 µM unless noted.
In the case of COc1ccc(C/C(C)=C(/c2ccc(OCCN3CCCC3)cc2)c2ccc(OC(=O)NCc3ccccc3)cc2)cc1, the growth is reported as 92.6% (inactive).
For CCN(CC)CCOc1ccc(/C(=C(\Cl)c2ccccc2)c2ccccc2)cc1, the growth was 43.9% (inactive) and 98.7% (inactive).
In the case of Cc1ccc(/C=C2\COc3ccc(O)c(O)c3C2=O)cc1, the growth is reported as -74.8% (active).
COc1ccc2c(c1)oc1c(C)c3c(c(C)c12)C(=O)N(Nc1ccccc1)C3=O was tested, and the growth was 95.7% (inactive).
In the case of CCC(=C(c1ccc(OCCCN(C)C)cc1)c1ccc(OCCCN(C)C)cc1)c1ccc(Cl)cc1, the growth is reported as -66.5% (active).
In the case of CCOC(=O)c1c(-c2ccc(C)cc2)c(C#N)c(=O)n(-c2cccc(C(F)(F)F)c2)c1N, the growth is reported as 94.6% (inactive).
S=c1nc(CS)[nH]c2ccccc12 was tested, and the growth was 95.6% (inactive).
For O=C(N/N=C/c1ccc(O)cc1O)c1cccc(Nc2ccnc(C(F)(F)F)c2)c1, the growth was 41.5% (inactive).
CCN(CC)CCCN1C(=O)c2c(c(C)c3c(oc4cc(OC)ccc43)c2C)C1=O was tested, and the growth was 104% (inactive).
Cc1ccc(NC(=O)c2ccc(CN3CCN(C)CC3)cc2)cc1Nc1nccc(-c2cccnc2)n1 was tested, and the growth was 51.2% (inactive).
In the case of COc1cc(/C=C2/C=C(c3ccc(C(C)(C)C)cc3)N(CCc3ccc(S(N)(=O)=O)cc3)C2=O)cc(OC)c1OC, the growth is reported as 49.8% (inactive).
In the case of O=c1c(/C=C/c2ccco2)nnc2sc(Nc3ccc(Cl)cc3)nn12, the growth is reported as 90.8% (inactive).
Nc1[nH]nc(Nc2ccccc2)c1-c1nc2ccccc2s1 was tested, and the growth was -44.6% (active).
For CCCCCCCCn1ccc2cc(NC(=O)CN3CCN(c4nc(C)cc(N5CCCCC5)n4)CC3)ccc21, the growth was 76.7% (inactive).
CC/C(=C(/c1ccc(O)cc1)c1ccc(OCCN2CCCCCC2)cc1)c1ccc(Cl)cc1 was tested, and the growth was 90.2% (inactive).
In the case of C=C(C)[C@@H]1CC[C@]2(C(=O)N3CCN(C)CC3)CC[C@]3(C)[C@H](CC[C@@H]4[C@@]5(C)CC(CCCNC(C)=O)(CCCNC(C)=O)[C@H](OC(C)=O)C(C)(C)[C@@H]5CC[C@]43C)[C@@H]12, the growth is reported as 96.3% (inactive).
In the case of CCN(c1cc(-c2ccc(CN3CCC(/C=C/S(=O)(=O)c4ccccc4)CC3)cc2)cc(C(=O)NCc2c(C)cc(C)[nH]c2=O)c1C)C1CCOCC1, the growth is reported as 77.7% (inactive).
In the case of Nc1nc(N)c2c(n1)NC(c1ccc(Cl)cc1)CC(c1cccc(Nc3ccncc3)c1)=N2 (stereo not drawn), the growth is reported as 88.6% (inactive).
With C=C(c1ccc(C(=O)O)cc1)c1cc2c(cc1C)C(C)(C)CCC2(C)C the growth was 52.4% (inactive) and 61.4% (inactive).
For O=C1OCC2=C1C(c1cccc([N+](=O)[O-])c1)c1cc3c(cc1N2CCO)CCC3 (stereo not drawn), the growth was -4.9% (active).
With CCN(CC)/C([O-])=c1\cccc\c1=C1\N=C(c2ccccc2)N=C1[n+]1ccc(-c2ccccc2)cc1 the growth was 21% (inactive).
With Cc1nc(-n2[nH]c(=O)ccc2=O)sc1N=Nc1ccccc1 the growth was 103% (inactive).
With Cc1ccc(-c2nc3nc(-c4ccccc4)nc(N4CCCNCC4)c3o2)cc1 the growth was -69.6% (active).
With O=C([C@H]1C[C@H]1c1ccc(S(F)(F)(F)(F)F)cc1)N1CCN(c2cc(Cl)ccc2C(F)(F)F)CC1 the growth was 70.7% (inactive).
For OB(O)c1ccsc1-c1nc2ccc3[nH]ncc3c2c2c1CCCC2, the growth was 32.2% (inactive).
For CC[C@]12CN3CCc4c([nH]c5ccccc45)[C@@](C(=O)OC)(c4cc5c(cc4OC)N(C)[C@H]4[C@@](O)(C(=O)OC)[C@H](OC(C)=O)[C@]6(CC)C=CCN7CC[C@]54[C@@H]76)CC(C3)[C@H]1O2 (stereo partly drawn), the growth was -5.19% (active).
In the case of COC(=O)N/N=C/c1c[n+]([O-])c2ccccc2[n+]1[O-], the growth is reported as 92.9% (inactive).
For Cn1ccnc1CN1CCSC(C(=O)Nc2ccccc2)C1 (stereo not drawn), the growth was 85.6% (inactive).
For CCNC(=O)Oc1ccc(/C(=C(/C)Cc2ccc(OC)cc2)c2ccc(OCCN(CC)CC)cc2)cc1, the growth was 58.1% (inactive).
Cc1ccc(-c2nc(C#N)c(S(=O)(=O)N(C)C)o2)cc1 was tested, and the growth was -0.0776% (active).
In the case of COCCn1cc(-c2nc(-c3cn(CCOC)c4ncccc34)cs2)c2ccccc21, the growth is reported as 53.4% (inactive).
In the case of Nc1nc2ccccc2c2c(=O)c3ccc(Cl)cc3sc12, the growth is reported as 94.3% (inactive).
For CC[C@]1(O)CC2CN(CCc3c([nH]c4ccccc34)C(C(=O)OC)(c3cc4c(cc3OC)N(C=O)[C@H]3[C@@](O)(C(=O)OC)[C@H](OC(C)=O)[C@]5(CC)[C@@H]6C[C@@H]6CN6CC[C@]43[C@@H]65)C2)C1 (stereo partly drawn), the growth was -21.4% (active).
CN1CCN(CCCN2c3ccccc3Sc3ccc(Cl)cc32)CC1 was tested, and the growth was 81.5% (inactive) and 92.9% (inactive).
Nc1ncc(-c2ccc3ncnc(N4CCc5ccc(Cl)cc54)c3c2)cc1C(F)(F)F was tested, and the growth was 14.1% (inactive).
CC(C)(C)c1cc(NC(=O)Nc2ccc(-c3cn4c(n3)sc3cc(OCCN5CCOCC5)ccc34)cc2)no1 was tested, and the growth was -3.14% (active) and 10.6% (inactive).
For CC1(Cc2ccccc2)CC2=C(C(=O)O1)C(c1ccccc1)NC(=O)N2 (stereo not drawn), the growth was 95.4% (inactive).
With COc1cc(C=O)ccc1Oc1ccc([N+](=O)[O-])cc1[N+](=O)[O-] the growth was 94.3% (inactive).

— PubChem BioAssay (NCI)
